# Data as given in article PMC7862700, “An all-to-all approach to the identification of sequence-specific readers for epigenetic DNA modifications on cytosine”.
# Legend:
# Experiment in all cases: DAPPL (digital affinity profiling via proximity ligation, sequencing); 10 mM Tris-HCl pH 7.5, 50 mM NaCl, 1 mM DTT, 4% glycerol, room temperature, 30 min; GST-TFs on glutathione beads, 16-mer random dsDNA library, 0.1% formaldehyde crosslink after washing; high values mean tight binding
# FEV = target: T1, FEV (Homo sapiens, UniProt Q99581 1-238); conditions: protein: recombinant; tags: N-terminal GST; dsDNA, one strand shown
# T1 sequence: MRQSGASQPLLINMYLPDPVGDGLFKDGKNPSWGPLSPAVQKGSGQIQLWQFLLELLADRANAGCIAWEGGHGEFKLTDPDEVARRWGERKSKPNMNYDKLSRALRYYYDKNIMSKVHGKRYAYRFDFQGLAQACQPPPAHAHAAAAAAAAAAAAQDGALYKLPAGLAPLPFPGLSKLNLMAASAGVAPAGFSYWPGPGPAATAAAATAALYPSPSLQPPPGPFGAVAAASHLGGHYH
# Procedure, shortened: (§1)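 Sequencing on an Illumina NextSeq500 followed washing, crosslinking with 0.1% formaldehyde, proximity ligation (BsaI/T4 ligase, 1 h, 37 °C) and PCR amplification of pools that had been incubated for 30 min at room temperature with 200 nmole of a random double-stranded 16-mer DNA library in Tris/NaCl/DTT/glycerol buffer. Each pool held DNA-barcoded human transcription factors, expressed in yeast as GST fusions and captured on glutathione beads, plus a tag-only sample. Binding signal is a hexamer's read frequency for a factor divided by its frequency in the tag-only sample.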
# ETV5 = ETV5 (Homo sapiens, UniProt P41161 1-510); conditions: protein: recombinant; tags: N-terminal GST; dsDNA, one strand shown
# Sequence of ETV5 (P41161 whole entry): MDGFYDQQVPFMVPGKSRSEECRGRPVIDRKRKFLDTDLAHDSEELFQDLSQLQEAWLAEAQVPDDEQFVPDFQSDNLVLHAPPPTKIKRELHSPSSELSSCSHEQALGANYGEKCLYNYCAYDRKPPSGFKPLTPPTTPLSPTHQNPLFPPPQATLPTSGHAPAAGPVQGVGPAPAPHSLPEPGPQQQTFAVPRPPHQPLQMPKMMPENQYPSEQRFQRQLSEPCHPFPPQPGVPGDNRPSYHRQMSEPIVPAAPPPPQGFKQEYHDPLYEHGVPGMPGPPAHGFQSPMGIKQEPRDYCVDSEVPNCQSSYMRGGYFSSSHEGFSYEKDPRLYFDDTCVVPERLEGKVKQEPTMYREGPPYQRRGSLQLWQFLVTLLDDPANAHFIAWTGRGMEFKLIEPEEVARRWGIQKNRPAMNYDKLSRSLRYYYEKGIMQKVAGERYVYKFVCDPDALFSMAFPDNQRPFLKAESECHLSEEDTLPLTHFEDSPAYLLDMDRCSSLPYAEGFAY
# Procedure, shortened: as §1
# HSF1 = HSF1 (Homo sapiens, UniProt Q00613 1-529); conditions: protein: recombinant; tags: N-terminal GST; chain copies: 3; dsDNA, one strand shown
# Sequence of HSF1 (Q00613 whole entry): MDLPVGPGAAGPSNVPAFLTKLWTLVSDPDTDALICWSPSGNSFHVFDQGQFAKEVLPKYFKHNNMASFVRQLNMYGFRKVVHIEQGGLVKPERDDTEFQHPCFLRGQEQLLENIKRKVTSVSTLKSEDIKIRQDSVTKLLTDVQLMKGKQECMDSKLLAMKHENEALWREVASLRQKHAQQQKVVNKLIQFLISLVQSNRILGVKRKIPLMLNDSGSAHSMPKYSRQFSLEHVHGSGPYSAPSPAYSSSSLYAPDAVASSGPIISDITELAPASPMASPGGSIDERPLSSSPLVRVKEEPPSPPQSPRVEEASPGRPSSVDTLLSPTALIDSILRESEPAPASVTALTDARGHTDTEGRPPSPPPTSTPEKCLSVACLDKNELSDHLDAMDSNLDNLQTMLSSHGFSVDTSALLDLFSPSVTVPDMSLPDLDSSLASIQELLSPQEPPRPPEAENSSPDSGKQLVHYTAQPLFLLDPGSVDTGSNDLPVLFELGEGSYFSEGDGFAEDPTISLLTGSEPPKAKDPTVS
# Procedure, shortened: as §1
# SPIC = target: T2, SPIC (Homo sapiens, UniProt Q8N5J4 1-248); conditions: protein: recombinant; tags: N-terminal GST; dsDNA, one strand shown
# T2 sequence: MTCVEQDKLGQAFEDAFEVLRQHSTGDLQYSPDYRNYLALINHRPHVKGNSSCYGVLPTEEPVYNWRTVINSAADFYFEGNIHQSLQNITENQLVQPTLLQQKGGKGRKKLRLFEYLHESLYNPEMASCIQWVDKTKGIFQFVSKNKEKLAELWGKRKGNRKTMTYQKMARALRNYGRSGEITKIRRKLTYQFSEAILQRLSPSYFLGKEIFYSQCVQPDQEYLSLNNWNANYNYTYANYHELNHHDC
# Procedure, shortened: as §1
# ELF4 = ELF4 (Homo sapiens, UniProt Q99607 1-663); conditions: protein: recombinant; tags: N-terminal GST; dsDNA, one strand shown
# Sequence of ELF4 (Q99607 whole entry): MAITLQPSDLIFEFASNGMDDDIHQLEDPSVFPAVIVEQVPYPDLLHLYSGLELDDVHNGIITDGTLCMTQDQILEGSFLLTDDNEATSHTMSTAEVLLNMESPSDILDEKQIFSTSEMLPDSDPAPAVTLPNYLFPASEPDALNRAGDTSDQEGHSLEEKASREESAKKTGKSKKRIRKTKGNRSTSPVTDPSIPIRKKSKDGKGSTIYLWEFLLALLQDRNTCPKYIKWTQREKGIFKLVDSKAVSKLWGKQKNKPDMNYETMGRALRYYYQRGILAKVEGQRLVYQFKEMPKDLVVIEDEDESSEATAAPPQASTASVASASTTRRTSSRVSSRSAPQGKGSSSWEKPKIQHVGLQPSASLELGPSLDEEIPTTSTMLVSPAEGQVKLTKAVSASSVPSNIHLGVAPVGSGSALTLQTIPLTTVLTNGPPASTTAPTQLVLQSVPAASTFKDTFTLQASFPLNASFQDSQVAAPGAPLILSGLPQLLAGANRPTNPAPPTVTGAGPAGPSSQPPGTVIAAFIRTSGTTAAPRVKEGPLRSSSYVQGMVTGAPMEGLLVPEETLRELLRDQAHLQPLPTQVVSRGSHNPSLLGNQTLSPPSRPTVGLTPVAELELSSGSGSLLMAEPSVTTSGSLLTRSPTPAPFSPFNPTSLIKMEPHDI
# Procedure, shortened: as §1
# ELK4 = target: T3, ELK4 (Homo sapiens, UniProt P28324-2 1-405); conditions: protein: recombinant; tags: N-terminal GST; dsDNA, one strand shown
# T3 sequence: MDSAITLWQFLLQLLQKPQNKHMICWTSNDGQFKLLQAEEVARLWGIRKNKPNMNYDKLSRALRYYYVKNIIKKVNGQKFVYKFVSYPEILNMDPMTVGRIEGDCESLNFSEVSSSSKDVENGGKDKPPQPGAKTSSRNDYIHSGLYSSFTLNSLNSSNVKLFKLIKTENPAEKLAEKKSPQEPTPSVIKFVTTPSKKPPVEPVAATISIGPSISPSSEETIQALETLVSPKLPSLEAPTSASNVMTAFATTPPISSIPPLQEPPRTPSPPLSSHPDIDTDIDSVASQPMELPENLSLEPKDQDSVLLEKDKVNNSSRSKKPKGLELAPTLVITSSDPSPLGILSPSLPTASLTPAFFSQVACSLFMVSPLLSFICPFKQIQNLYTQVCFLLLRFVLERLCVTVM
# Procedure, shortened: as §1
# ETV2 = target: T4, ETV2 (Homo sapiens, UniProt O00321 1-342); conditions: protein: recombinant; tags: N-terminal GST; dsDNA, one strand shown
# T4 sequence: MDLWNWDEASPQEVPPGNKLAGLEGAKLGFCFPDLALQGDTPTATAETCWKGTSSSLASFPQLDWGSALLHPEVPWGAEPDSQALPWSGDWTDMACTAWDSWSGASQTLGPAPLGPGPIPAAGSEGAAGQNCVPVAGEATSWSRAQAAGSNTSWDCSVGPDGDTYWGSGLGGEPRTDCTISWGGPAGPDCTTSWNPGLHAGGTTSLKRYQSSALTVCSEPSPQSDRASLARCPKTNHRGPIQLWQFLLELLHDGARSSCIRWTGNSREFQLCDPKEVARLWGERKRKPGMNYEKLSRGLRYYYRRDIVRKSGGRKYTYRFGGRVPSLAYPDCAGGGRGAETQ
# Procedure, shortened: as §1
# ELF3 = target: T5, ELF3 (Homo sapiens, UniProt P78545 1-371); conditions: protein: recombinant; tags: N-terminal GST; dsDNA, one strand shown
# T5 sequence: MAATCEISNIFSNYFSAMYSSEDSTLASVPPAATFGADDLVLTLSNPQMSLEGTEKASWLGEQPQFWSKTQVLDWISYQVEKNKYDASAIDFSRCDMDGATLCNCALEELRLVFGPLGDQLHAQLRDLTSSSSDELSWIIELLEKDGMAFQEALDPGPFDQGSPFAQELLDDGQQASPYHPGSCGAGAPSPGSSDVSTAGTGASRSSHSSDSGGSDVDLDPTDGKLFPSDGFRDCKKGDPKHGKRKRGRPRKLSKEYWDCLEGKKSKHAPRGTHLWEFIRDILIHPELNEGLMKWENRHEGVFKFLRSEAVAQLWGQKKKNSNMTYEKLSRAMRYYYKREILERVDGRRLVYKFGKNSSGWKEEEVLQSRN
# Procedure, shortened: as §1
# CRX = CRX (Homo sapiens, UniProt O43186 1-299); conditions: protein: recombinant; tags: N-terminal GST; dsDNA, one strand shown
# Sequence of CRX (O43186 whole entry): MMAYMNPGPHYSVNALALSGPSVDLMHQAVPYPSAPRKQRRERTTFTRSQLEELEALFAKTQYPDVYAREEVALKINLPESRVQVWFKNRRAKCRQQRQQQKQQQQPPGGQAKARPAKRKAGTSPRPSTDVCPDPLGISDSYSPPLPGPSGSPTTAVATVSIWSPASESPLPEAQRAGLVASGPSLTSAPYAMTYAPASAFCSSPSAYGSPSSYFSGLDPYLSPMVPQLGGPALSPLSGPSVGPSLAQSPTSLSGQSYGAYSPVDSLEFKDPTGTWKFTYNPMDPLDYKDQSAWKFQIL
# Procedure, shortened: as §1
# ETV1 = ETV1 (Homo sapiens, UniProt P50549 1-477); conditions: protein: recombinant; tags: N-terminal GST; dsDNA, one strand shown
# Sequence of ETV1 (P50549 whole entry): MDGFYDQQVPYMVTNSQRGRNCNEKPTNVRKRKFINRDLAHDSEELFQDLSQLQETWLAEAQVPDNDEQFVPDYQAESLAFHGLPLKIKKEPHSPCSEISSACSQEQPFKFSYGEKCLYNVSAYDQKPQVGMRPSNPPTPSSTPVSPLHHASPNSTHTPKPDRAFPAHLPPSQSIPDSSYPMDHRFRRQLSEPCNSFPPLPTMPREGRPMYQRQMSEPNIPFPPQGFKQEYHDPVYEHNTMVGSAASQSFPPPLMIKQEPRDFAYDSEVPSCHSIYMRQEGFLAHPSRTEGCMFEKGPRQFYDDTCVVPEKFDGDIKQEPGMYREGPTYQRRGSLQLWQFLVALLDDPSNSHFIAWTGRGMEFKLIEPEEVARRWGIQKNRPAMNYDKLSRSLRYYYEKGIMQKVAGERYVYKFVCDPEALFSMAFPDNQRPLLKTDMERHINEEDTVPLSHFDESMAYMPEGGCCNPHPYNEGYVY
# Procedure, shortened: as §1
sequence,measurement,setting,value
TCCTAT,binding signal,FEV,"1.41 fold enrichment (6-mer frequency, TF over GST control)"
same,binding signal,ETV5,"1.47 fold enrichment (6-mer frequency, TF over GST control)"
same,binding signal,HSF1,"1.41 fold enrichment (6-mer frequency, TF over GST control)"
same,binding signal,SPIC,"1.68 fold enrichment (6-mer frequency, TF over GST control)"
same,binding signal,ELF4,"1.46 fold enrichment (6-mer frequency, TF over GST control)"
same,binding signal,ELK4,"1.49 fold enrichment (6-mer frequency, TF over GST control)"
same,binding signal,ETV2,"1.56 fold enrichment (6-mer frequency, TF over GST control)"
same,binding signal,ELF3,"1.74 fold enrichment (6-mer frequency, TF over GST control)"
same,binding signal,CRX,"1.68 fold enrichment (6-mer frequency, TF over GST control)"
same,binding signal,ETV1,"1.57 fold enrichment (6-mer frequency, TF over GST control)"
